Calls of active or inactive are those of the source.
Legend:
[1] = small molecules captured by biotinylated probe aFSTL3 – biochemical, small-molecule microarray, fluorescence 635/667, stem cell growth factor project, primary screen (AID 1064); conditions: higher = more signal;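 further: measures binding of the biotinylated anti-FSTL3 antibody to printed compounds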
[2] = binders from COS7 lysate, DM2A8 probe, primary screen, torsin A project, cell lysate, small-molecule microarray, fluorescence 635/667 (AID 1065); conditions: higher = more signal, COS7 lysate expressing mutant human TOR1A
[3] = small molecules captured by biotinylated probe aFGF2 – biochemical, small-molecule microarray, fluorescence 635/667, stem cell growth factor project, primary screen (AID 1067); conditions: higher = more signal;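 further: measures binding of biotinylated aFGF2 protein to printed compounds on slides; z-score merges feature fluorescence and signal-to-noise across triplicate slides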
[4] = small molecules captured by biotinylated probe aFGF10 – biochemical, small-molecule microarray, fluorescence 635/667, stem cell growth factor project, primary screen (AID 1071); conditions: higher = more signal;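 further: score merges 667 nm spot intensity and signal to noise from triplicate slides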
[5] = target: Neurogenic locus notch homolog protein 2 (Homo sapiens) (UniProt Q04721); assay: small molecules binding Notch2 protein – biochemical, small-molecule microarray, 635 nm fluorescence, stem cell growth factors, primary screen (AID 1073); conditions: higher = more signal
Sequence of Neurogenic locus notch homolog protein 2 (Homo sapiens) (Q04721 whole entry, looked up, canonical isoform): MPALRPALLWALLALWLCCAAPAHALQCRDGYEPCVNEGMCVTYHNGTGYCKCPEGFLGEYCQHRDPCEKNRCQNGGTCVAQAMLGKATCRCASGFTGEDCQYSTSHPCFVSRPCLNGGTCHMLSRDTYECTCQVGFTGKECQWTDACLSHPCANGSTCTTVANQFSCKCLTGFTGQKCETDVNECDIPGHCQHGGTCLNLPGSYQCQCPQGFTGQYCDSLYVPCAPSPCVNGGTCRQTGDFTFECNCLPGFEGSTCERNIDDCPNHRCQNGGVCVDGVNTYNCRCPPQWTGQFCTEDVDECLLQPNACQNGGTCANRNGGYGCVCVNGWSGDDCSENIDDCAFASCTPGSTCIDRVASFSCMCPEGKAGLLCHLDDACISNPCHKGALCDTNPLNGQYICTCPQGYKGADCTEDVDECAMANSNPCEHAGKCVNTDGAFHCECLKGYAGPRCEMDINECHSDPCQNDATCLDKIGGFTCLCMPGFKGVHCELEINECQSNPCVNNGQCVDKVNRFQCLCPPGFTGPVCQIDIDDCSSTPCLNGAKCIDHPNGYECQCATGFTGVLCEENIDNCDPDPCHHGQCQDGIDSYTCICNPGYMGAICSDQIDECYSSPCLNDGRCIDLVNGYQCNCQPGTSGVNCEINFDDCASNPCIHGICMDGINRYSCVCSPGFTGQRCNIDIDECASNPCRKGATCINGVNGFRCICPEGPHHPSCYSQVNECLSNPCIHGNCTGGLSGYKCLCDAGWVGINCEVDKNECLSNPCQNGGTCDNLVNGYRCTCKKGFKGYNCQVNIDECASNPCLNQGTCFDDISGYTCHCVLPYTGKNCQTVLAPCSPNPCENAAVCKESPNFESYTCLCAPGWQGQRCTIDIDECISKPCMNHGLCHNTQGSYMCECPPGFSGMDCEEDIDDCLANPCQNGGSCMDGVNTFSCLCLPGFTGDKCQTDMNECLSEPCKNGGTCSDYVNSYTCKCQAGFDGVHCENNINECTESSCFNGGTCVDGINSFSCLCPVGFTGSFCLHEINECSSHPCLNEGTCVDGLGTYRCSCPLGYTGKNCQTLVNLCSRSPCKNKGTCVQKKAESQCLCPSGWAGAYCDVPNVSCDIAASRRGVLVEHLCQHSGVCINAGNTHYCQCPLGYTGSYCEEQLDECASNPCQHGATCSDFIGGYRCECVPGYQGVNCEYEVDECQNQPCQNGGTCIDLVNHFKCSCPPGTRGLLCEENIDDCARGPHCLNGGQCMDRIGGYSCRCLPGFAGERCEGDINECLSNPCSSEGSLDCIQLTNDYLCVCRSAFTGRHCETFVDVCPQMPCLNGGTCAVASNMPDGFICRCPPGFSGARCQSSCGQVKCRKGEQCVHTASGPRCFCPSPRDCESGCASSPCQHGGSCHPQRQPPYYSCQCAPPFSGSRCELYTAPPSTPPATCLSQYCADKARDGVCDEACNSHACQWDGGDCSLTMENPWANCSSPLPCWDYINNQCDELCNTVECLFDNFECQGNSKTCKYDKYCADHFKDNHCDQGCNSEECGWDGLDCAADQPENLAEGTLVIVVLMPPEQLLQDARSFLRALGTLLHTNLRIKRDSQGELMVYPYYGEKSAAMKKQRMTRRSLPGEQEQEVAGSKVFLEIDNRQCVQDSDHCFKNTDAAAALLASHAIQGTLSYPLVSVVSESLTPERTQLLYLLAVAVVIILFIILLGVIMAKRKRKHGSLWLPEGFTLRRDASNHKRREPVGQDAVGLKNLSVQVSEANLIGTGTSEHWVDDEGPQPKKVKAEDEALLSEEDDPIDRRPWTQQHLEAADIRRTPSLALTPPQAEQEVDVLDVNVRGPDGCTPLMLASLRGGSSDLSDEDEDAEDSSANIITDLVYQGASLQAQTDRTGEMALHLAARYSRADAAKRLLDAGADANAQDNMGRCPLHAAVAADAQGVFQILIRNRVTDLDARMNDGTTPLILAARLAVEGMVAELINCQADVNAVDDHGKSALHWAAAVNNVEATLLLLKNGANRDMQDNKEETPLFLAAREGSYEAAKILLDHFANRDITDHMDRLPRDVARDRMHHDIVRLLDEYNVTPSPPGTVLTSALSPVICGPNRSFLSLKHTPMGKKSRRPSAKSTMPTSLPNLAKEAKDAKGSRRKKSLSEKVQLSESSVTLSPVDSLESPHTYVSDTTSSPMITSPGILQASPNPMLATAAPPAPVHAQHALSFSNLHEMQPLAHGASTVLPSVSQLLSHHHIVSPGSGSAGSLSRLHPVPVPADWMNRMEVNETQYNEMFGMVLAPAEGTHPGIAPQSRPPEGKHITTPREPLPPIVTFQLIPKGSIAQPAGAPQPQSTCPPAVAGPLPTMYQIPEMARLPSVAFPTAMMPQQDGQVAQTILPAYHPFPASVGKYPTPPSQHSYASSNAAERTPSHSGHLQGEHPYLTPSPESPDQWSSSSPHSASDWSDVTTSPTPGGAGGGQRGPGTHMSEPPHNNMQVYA

[6] = target: Pro-neuregulin-1, membrane-bound isoform (Homo sapiens) (UniProt Q02297); assay: small molecules binding neuregulin-1 protein – biochemical, small-molecule microarray, fluorescence 635/667, psychiatric disease protein project, primary screen (AID 1075); conditions: NRG1 binding, 635 nm fluorescence, higher = more signal;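 further: score combines 667 nm spot fluorescence with signal to noise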
Sequence of Pro-neuregulin-1, membrane-bound isoform (Homo sapiens) (Q02297 whole entry, looked up, the tested form may be a part, canonical isoform): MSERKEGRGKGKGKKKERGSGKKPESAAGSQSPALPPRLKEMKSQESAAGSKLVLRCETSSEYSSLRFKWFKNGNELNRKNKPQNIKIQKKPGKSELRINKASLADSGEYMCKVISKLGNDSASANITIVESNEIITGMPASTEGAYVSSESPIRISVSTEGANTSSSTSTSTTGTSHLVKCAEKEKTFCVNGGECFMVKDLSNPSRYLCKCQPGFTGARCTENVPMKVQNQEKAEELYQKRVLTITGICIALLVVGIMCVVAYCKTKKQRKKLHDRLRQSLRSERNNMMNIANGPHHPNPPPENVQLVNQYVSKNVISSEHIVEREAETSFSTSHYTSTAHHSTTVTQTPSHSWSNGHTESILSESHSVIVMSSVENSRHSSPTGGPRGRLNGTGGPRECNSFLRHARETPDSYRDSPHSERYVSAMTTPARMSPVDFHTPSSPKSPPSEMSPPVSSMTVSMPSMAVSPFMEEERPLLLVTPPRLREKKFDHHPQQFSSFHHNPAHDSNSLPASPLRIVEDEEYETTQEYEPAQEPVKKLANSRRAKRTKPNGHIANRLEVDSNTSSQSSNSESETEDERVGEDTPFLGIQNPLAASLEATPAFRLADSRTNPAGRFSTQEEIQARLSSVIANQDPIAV

[7] = test system: Neuregulin-1 EGF-like domain; assay: small molecules binding NRG1 EGF domain – biochemical, small-molecule microarray, 635 nm fluorescence, primary screen (AID 1081); conditions: higher = more signal;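 further: binding of the protein to compounds printed on small-molecule microarray slides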
[8] = FRG1 expression reporter modulators in myotubes – cell-based, C2C12 myotubes, firefly/Renilla luciferase, luminescence, FRG1 inhibition for FSHD, primary screen (AID 1084); conditions: FRG1 promoter luciferase, higher = more signal, called active from +8 up or from −8 down
[9] = small molecules captured by biotinylated probe aFST – biochemical, small-molecule microarray, fluorescence 635/667, stem cell growth factor project, primary screen (AID 1086); conditions: higher = more signal;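 further: score merges 667 nm fluorescence with signal-to-noise of each printed compound spot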
[10] = binders of probe aHhip on microarray, primary screen, stem cell growth factor project, biochemical, small-molecule microarray, fluorescence 635/667 (AID 1087); conditions: higher = more signal;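 further: score merges spot fluorescence at 667nm with spot signal to noise ratio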
[11] = test system: PRMT1 (protein arginine N-methyltransferase 1); assay: small molecules binding arginine methyltransferase PRMT1 – biochemical, small-molecule microarray, 635 nm fluorescence, primary screen (AID 1088); conditions: higher = more signal;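 further: binding of Prmt1 protein to compounds spotted on small-molecule microarray slides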
[12] = growth effects on S. cerevisiae YJM789 – YJM789 clinical isolate, OD600, 24 h, basal, primary screen (AID 1089); conditions: higher = more signal, called active from +8 up or from −8 down;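 further: growth of clinical yeast isolate S. cerevisiae YJM 789 seeded 1000 cells per well; test concentration not given here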
[13] = S. pombe growth modifiers, basal conditions – strain 972, OD600, 24 h, no modulator, primary screen (AID 1090);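 further: basal condition with compound alone and no growth modifier present; test concentration not given here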; conditions: S. pombe 972 growth, higher = more signal, called active from +8 up or from −8 down
[14] = budding yeast growth modifiers under rapamycin – strain BY4716, OD600, 96 h, primary screen (AID 1091); further: test concentration not given here; conditions: S. cerevisiae BY4716 + rapamycin, higher = more signal, called active from +8 up or from −8 down
[15] = target: Torsin-1A-interacting protein 2 (Homo sapiens) (UniProt Q8NFQ8); assay: small molecules binding lysate-expressed LULL1 – cell lysate, human LULL1 lysate, 635/667 nm fluorescence, primary screen (AID 1092); conditions: small-molecule microarray, hLULL1 lysate binding, 635 nm fluorescence; higher = more signal;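 further: probe is lysate of COS7 cells overexpressing human LULL1; score merges per-feature 667 nm fluorescence with signal-to-noise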
Sequence of Torsin-1A-interacting protein 2 (Homo sapiens) (Q8NFQ8 whole entry, looked up): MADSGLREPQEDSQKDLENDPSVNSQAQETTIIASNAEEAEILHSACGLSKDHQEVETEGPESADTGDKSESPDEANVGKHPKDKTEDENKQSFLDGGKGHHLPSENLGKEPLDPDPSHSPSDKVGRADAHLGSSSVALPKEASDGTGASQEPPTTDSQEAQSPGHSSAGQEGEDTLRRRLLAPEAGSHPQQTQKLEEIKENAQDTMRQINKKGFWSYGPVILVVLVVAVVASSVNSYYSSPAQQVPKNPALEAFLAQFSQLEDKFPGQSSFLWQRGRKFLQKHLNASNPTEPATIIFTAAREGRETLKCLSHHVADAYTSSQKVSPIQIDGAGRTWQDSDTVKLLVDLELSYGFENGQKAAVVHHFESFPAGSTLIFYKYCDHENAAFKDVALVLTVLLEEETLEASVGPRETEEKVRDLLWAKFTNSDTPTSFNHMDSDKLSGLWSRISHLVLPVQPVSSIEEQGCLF

[16] = optical density change of DRC41 E. coli – strain DRC41, OD650, 24 h, E. coli filamentation project, primary screen (AID 1093);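 further: MC1000 strain lacking acrAB efflux and sulA so SOS filamentation is blocked; test concentration not given here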; conditions: E. coli DRC41 growth, higher = more signal, called active from +8 up or from −8 down
[17] = probe aLefty2 binding to arrayed compounds – biochemical, biotinylated probe, 635/667 nm fluorescence, primary screen (AID 1094); conditions: small-molecule microarray, higher = more signal;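 further: score merges spot fluorescence near 667 nm with spot signal-to-noise ratio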
[18] = test system: Noggin (protein binding on small-molecule microarray); assay: small molecules binding Noggin protein – biochemical, 635/667 nm fluorescence, primary screen (AID 1095); conditions: 635 nm fluorescence, higher = more signal;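 further: score merges 667 nm feature fluorescence with signal to noise over triplicate slides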
[19] = target: Neurogenic locus notch homolog protein 3 (Homo sapiens) (UniProt Q9UM47); assay: small molecules binding NOTCH3 protein – biochemical, 635/667 nm fluorescence, primary screen (AID 1096); conditions: small-molecule microarray, 635 nm fluorescence, higher = more signal
[20] = probe aEGFR binding to arrayed compounds – biochemical, biotinylated probe, 635/667 nm fluorescence, primary screen (AID 1097); conditions: small-molecule microarray, higher = more signal;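 further: probe is a biotinylated anti-EGFR antibody binding compounds printed on slides; score combines fluorescence near 667 nm and signal to noise of each spot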

Compound	composite z-score [1]	composite z-score [2]	composite z-score [3]	composite z-score [4]	composite z-score [5]	composite z-score [6]	composite z-score [7]	z-score [8]	composite z-score [9]	composite z-score [10]	composite z-score [11]	z-score [12]	z-score [13]	z-score [14]	composite z-score [15]	z-score [16]	composite z-score [17]	composite z-score [18]	composite z-score [19]	composite z-score [20]
CCCCN1CC=CC23O[C@@H]4/C=C\CCCOC(=O)C4[C@H]2C(=O)N(C(C)CO)[C@@H]3C1=O (stereo not given in full)	-0.0235	-0.809	-0.0963	-0.272	-0.327	0.223	1.19	-1.01 (inactive)	-0.375	-0.261	-0.376	-0.0849 (inactive)	-0.958 (inactive)	-0.417 (inactive)	-0.0431	0.315 (inactive)	-0.282	0.16	-0.0087	-0.233
CCOC(=O)C=Cc1cccc(OC)c1O	-0.0086	0.689	-0.0894	-0.572	-1.37	-0.196	0.189	6.99 (inactive)	-0.722	-0.439	0.124	-9.3 (active)	-7.21 (inactive)	-0.346 (inactive)	0.0496	-0.0998 (inactive)	-0.249	-1.09	-0.125	-0.209
COCCOC(=O)N1C(=O)[C@@]2(c3cc(C#CC4(O)CCCCCC4)ccc31)[C@H](c1ccc(O)cc1)N1[C@H](c3ccccc3)[C@H](c3ccccc3)OC(=O)[C@H]1[C@@H]2C(=O)N1CCc2cc(OC)c(OC)cc2C1	0.244	-0.287	-0.116	-0.432	-1.54	0.449	0.0919	0.0543 (inactive)	-0.538	-0.268	1.56	-0.749 (inactive)	-0.395 (inactive)	-0.494 (inactive)	2.41	1.45 (inactive)	-0.0719	-0.435	-0.551	-0.226
C=CCC(OC(C)=O)[C@@H]1[C@@H](N(Cc2cc3ccccc3o2)C(=O)c2cccc3ccccc23)c2cc(OCCCO)ccc2N1C(=O)Cc1ccc(OC)cc1 (stereo not given in full)	-0.295	-0.52	-0.0128	0.0939	0.0751	0.758	0.111	-0.709 (inactive)	-0.0464	-0.109	0.21	-0.0559 (inactive)	-0.28 (inactive)	0.351 (inactive)	1.33	-0.829 (inactive)	-0.0745	0.342	-0.351	-0.0967
COC(=O)[C@@]1(Cc2ccc(OC)cc2)[C@H]2c3cc(C(=O)N4CCCC4)n(CCN4CCOCC4)c3C[C@H]2CN1C(=O)c1ccccc1	2.56	0.553	1.01	1.47	1.59	2.23	1.37	0.877 (inactive)	2.71	3.48	0.57	-0.674 (inactive)	1.15 (inactive)	-1.32 (inactive)	3.66	-0.22 (inactive)	1.73	0.398	0.937	1.23
O=C1[C@H]2C=C(Br)[C@H](C[C@@H]2OCCOCCO)[C@@]12CO2	0.0321	-0.0798	-0.103	0.373	0.473	-0.151	0.437	-0.0763 (inactive)	0.0751	-0.0994	-0.223	0.85 (inactive)	0.397 (inactive)	1.19 (inactive)	0.0385	-0.922 (inactive)	-0.111	0.595	0.235	0.0974
COCCOC(=O)N1C(=O)[C@@]2(c3cc(C#CCCO)ccc31)[C@H](C(=O)NC[C@H](O)c1ccccc1)[C@H]1C(=O)O[C@H](c3ccccc3)[C@H](c3ccccc3)N1[C@@H]2c1ccc(OCCO)cc1	0.664	0.271	-0.114	0.208	1.08	1.27	1.16	0.469 (inactive)	0.152	-0.11	1.54	1.23 (inactive)	0.619 (inactive)	4.47 (inactive)	3.11	2.17 (inactive)	0.0129	0.909	1.05	0.0634
CN(C)CCCCNC(=O)[C@@H]1C[C@@H]2C(=O)N[C@@H](CCCCN)C(=O)N2[C@@H]1c1cccc(OCCO)c1	1.24	-0.719	-0.138	-0.347	-0.573	2.07	1.3	3.31 (inactive)	0.145	0.424	1.02	-0.0533 (inactive)	0.286 (inactive)	-0.363 (inactive)	3.58	-0.285 (inactive)	0.197	-0.989	0.37	-0.223
O=C(NCC(O)CO)[C@@]1(Cc2ccccc2)N=C(c2ccc(OCCCO)cc2)O[C@H]1c1ccccc1 (stereo not given in full)	1.32	0.691	0.16	0.36	-0.0617	1.39	1.26	-1.89 (inactive)	1.08	0.415	0.814	-0.738 (inactive)	-0.456 (inactive)	-1.26 (inactive)	3.57	1.62 (inactive)	0.491	0.431	-0.376	0.298
C=CC[C@@]1(C(=O)NCCN2CCOCC2)N=C(c2ccc(OCCCO)cc2)O[C@@H]1c1ccccc1CN=[N+]=[N-]	1	0.812	-0.0524	0.455	0.674	1.26	1.29	-0.484 (inactive)	1.65	0.0989	1.56	-1.46 (inactive)	-1.18 (inactive)	-0.548 (inactive)	3.02	0.0499 (inactive)	0.149	-0.0392	0.19	-0.0735

— PubChem BioAssay
